RGS4 inh: Inhibitors of Regulator of G Protein Signaling (RGS) 4: qHTS; Transcreener GDP fluorescence polarization, RGS4-accelerated GTP hydrolysis; Potency, µM (doses to about 114 µM), for the others: at the top dose activity change, negative = inhibition, hits mostly inhibitors; 390,000 tested, 0.039% active; also: nearly all actives have a fitted effect of over 75% in size
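MLSMR compounds (23 nl, pin-transferred) preincubated 10 min at room temperature with a 500nM (2x) first reagent, then RGS4 at 900nM (2x) plus Transcreener GDP mix added; fluorescence polarization (620/688 nm) read before and after 90 min at 30 °C.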
BLM helicase inh: qHTS Assay for Inhibitors of Bloom's syndrome helicase (BLM); RecQ-like DNA helicase BLM (Homo sapiens), P54132; recombinant BLM DNA unwinding, fluorescence dequenching; Potency, µM (top dose mostly 56.1 µM), for inactives: at the highest dose activity change, negative = inhibition, hits mostly inhibitors; 350,000 tested, 0.2% active; AID 2528, 2010;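 also: plate controls were vehicle for no effect and no enzyme for full effect; nearly all actives have a fitted effect of over 35% in size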
APEX1 inh: qHTS Assay for Inhibitors of the Human Apurinic/apyrimidinic Endonuclease 1 (APE1) | 350,000 tested, 0.35% active | recombinant APE1, TAMRA/BHQ-2 abasic DNA cleavage fluorescence | AID 2517, 2012 | Potency, µM (titrated, usually from 65.8 µM), inactives show at the top dose activity change, negative = inhibition, actives largely listed as inhibitors | DNA repair nuclease/redox regulator APEX1 (Homo sapiens), P27695;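 also: plate controls were vehicle for no effect and reference inhibitor for full effect; nearly all actives have a fitted effect of over 55% in size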
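Step 1: APE1 (0.75 nM) with compound, 15 min RT. Step 2: add 50 nM fluorophore/quencher THF duplex. Step 3: three fluorescence reads 60 s apart (525/598 nm); read 3 minus read 1 = reaction progress.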
RECQ1 inh-1: qHTS Assay for Inhibitors of RecQ-Like Dna Helicase 1 (RECQ1); Potency, µM (titrated, usually from 57.3 µM), inactives show at the highest dose activity, negative = inhibition, actives largely listed as inhibitors; 240,000 tested, 0.54% active; AID 2549, 2010; ATP-dependent DNA helicase Q1 (Homo sapiens), P46063; RECQ1 DNA unwinding, red fluorescence kinetic read;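 also: plate controls were vehicle for no effect and no enzyme for full effect; nearly all actives have a fitted effect of over 30% in size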
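RECQ1T1 50 nM; forked duplex (20 bp + 30-nt ss tails) 200 nM, ATP 2 mM final; pH 8.0, 2 mM MgCl2, 2.5 ug/ml poly(dI-dC); 15 min compound preincubation; discontinuous kinetic read over 2 h at RT.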
KAT2A inh: qHTS Assay for Inhibitors of GCN5L2; Histone acetyltransferase KAT2A (Homo sapiens), Q92830; GCN5L2 HAT assay, ThioGlo1 CoA-SH fluorescence; Potency, µM (top dose mostly 58.9 µM), for inactives: top-dose activity change, negative = inhibition, usual class: inhibitors; 390,000 tested, 0.21% active
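GCN5L2 (20 nM) in 50mM HEPES pH 7.5, 0.1mM EDTA, 0.01% Tween-20 preincubated 15 min with compounds at room temperature. Reaction started with H3(1-25) 75uM, acetyl-CoA 70uM, ThioGlo1 50uM; CoA-thiol fluorescence (Ex340/Em540) read at 0 and 20 min.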
TDP1 block: qHTS Assay for Inhibitors of Tyrosyl-DNA Phosphodiesterase (TDP1); Tyrosyl-DNA phosphodiesterase 1 (Homo sapiens), Q9NUW8; recombinant TDP1, AlphaScreen DNA substrate cleavage; Potency, µM (highest dose often 130 µM), without a hit: at the top dose activity change, negative = inhibition, actives largely listed as inhibitors; 350,000 tested, 0.28% active; also: nearly all actives have a fitted effect of over 40% in size
Target sequence (Q9NUW8 whole entry, looked up): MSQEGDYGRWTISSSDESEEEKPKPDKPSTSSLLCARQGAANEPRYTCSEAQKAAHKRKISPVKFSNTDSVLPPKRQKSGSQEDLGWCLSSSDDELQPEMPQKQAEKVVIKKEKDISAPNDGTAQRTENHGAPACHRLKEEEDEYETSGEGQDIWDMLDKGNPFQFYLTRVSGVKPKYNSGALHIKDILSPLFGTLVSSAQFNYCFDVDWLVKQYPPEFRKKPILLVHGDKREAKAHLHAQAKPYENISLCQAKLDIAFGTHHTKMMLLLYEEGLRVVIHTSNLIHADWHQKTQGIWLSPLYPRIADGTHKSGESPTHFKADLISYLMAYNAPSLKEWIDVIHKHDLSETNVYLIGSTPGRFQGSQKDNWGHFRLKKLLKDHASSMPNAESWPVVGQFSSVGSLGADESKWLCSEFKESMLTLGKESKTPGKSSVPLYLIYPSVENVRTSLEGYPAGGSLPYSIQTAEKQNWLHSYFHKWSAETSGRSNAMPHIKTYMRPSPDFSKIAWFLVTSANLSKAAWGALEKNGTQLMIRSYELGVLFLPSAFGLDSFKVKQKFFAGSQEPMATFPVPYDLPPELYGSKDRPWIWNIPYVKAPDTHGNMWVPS
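Here, a 5' biotin and 3' phosphotyrosine-FITC DNA oligonucleotide reports Tdp1 activity: intact substrate bridges AlphaScreen beads, while cleavage leaves a 3' phosphate and drops signal. All incubations at room temperature.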
RECQ1 conf: Confirmation qHTS Assay for Inhibitors of RecQ-Like Dna Helicase 1 (RECQ1). RECQ1 helicase DNA unwinding, fluorescence. 610 tested, 28% active. Potency, µM (highest dose often 229 µM), inactives show at the top dose activity change, negative = inhibition, usual class: inhibitors. shares compounds with RECQ1 inh-1; also: nearly all actives have a fitted effect of over 45% in size
ADP FP counter: Counterscreen for RECQ1 Inhibitors: ADP Fluorescence Polarization Displacement Assay. ADP fluorescence polarization displacement counterscreen. 530 tested, 27% active. Potency, µM (doses to about 228 µM), for inactives: at the highest dose activity change, negative = inhibition, usual class: inhibitors. shares compounds with RECQ1 inh-1; also: nearly all actives have a fitted effect of over 45% in size
RECQ1 inh-2: Confirmation qHTS Assay for Inhibitors of RecQ-Like Dna Helicase 1 (RECQ1) - Round 2 Cherry Picks | recombinant RECQ1 DNA unwinding, red fluorescence | 1,100 tested, 15% active | shares compounds with RECQ1 inh-1 | Potency, µM (top dose mostly 119 µM), for inactives: at the highest dose activity, negative = inhibition, hits mostly inhibitors; also: nearly all actives have a fitted effect of over 50% in size
The depositor's hits bear a star; ? = inconclusive; / = no result given; [ ] = remark or other dose. Only some compounds are listed: those with a hit (about 0.87% of all), similar ones and a draw of the others. Calls follow the shape of the dose curve; as a rule, active = well fitted curve in the direction sought with a large enough effect; inconclusive = small, poorly fitted or top-dose-only effect, or another doubt; inactive = no such curve, though single readings can be large; an effect the other way counts as inactive or inconclusive. Unless noted, % is scaled to controls: 0 for no effect and ±100 for the full control effect; potency is read from the fitted curve at half-maximal effect.

SMILES	RGS4 inh	BLM helicase inh	APEX1 inh	RECQ1 inh-1	KAT2A inh	TDP1 block	RECQ1 inh-2	others
O=C(CNC(=O)c1ccccc1)OC(Cc1ccccc1)C(=O)Nc1cc(C(F)(F)F)ccc1Cl (stereo not drawn)	/	/	/	/	/	-3%	/
COc1cc(Cl)c(C)cc1Nc1c2c(nc3ccccc13)CCC2	-7%	-1%	/	/	-2%	6%	/
C=CCn1c(C)cc(C(=O)Cn2ncc(Cl)c(Cl)c2=O)c1C	-26%	-24%	?	10µM*	-24%	-3%	-22%
CCC(=O)OC1(C)C(=O)C=C2C=C(C3CC3)OC=C2C1=O (stereo not drawn)	-46%	3%	11%	-3%	/	1%	/
COc1ccc(OC)c(-c2csc(NC(=O)Cc3ccc(F)cc3)n2)c1	6%	-15%	60%	/	-9%	/	/
Cc1ccc(N(C(=O)Cn2nnc3ccccc32)C(C(=O)NCc2ccco2)c2cccnc2)cc1 (stereo not drawn)	-4%	-7%	-11%	-1%	-2%	3%	/
Cc1ccc(C)c(NC(=O)c2cc(S(=O)(=O)NCCc3ccccc3)ccc2F)c1	24%	-7%	/	/	8%	3%	/
O=C1CCc2cc(S(=O)(=O)Nc3ccc(Cl)c(Cl)c3)c(F)cc2N1	/	/	/	/	/	1%	/
Cc1nn2c(COc3ccc(NC(=O)C(C)C)cc3)nnc2c2ccccc12	6%	1%	9%	?	0%	0%	-9%
Cc1nc(C(=O)Nc2cccc(Cl)c2)nn1-c1cc(OC(C)C)c(Cl)cc1Cl	-30%	-9%	-4%	35µM*	-2%	-3%	-13%
CCn1c(CSc2n[nH]c(N)n2)nc2cc(C(=O)O)ccc21	?	-9%	?	32µM*	-11%	-7%	56µM*
COc1ccc(C2Nc3ccccc3C(=O)N2Cc2ccccc2)cc1OCc1ccc(NC(C)=O)cc1 (stereo not drawn)	/	/	/	/	/	3%	/
Cc1cccc(-c2nc(S(=O)(=O)c3ccc(Cl)cc3)c(N3CCCCCC3)o2)c1	-7%	-4%	/	/	-1%	4%	/
Cc1ccc2nc(N)[nH]c(=O)c2c1Sc1ccncc1	/	-2%	/	/	-13%	/	/
CCOC(=O)/C(=C/C=C1\Sc2cc(OCC)c(OCC)cc2N1CC)C(C)=O	-7%	-1%	?	10µM*	1%	3%	/	RECQ1 conf=?;ADP FP counter=45µM*
